Rows were chosen to be rich in hits. Some 3.4% of all compounds tested hit in one or more screens of this group.
HSF1 inhib = HSF1 inhibition. AID 2098. NIH3T3-HGL HSE-luciferase, MG132-induced, luminescence 8 h; hits give low values. hit rate 0.77% among 300,000. activity change, negative = inhibition, % at 7.5 µM (by protocol);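 active means more than half of replicate wells show activity change below -50%, luminescence cut by over half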;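 further: luciferase reports HSF-1 transcriptional activity via heat shock element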
PG9 binder = PG9 antibody binding by small molecule; TR-FRET gp120-PG9 antibody binding; inhibition, % at 6.7 µM; hit rate 0.43% among 360,000; in the data active means inhibition above about 8.5%
AI-2 QS modul = modulators of Vibrio harveyi AI-2 quorum sensing system. Vibrio harveyi JMH597 AI-2 luminescence/OD600 ratio, 9 h; hits give low values; strain lacks LuxN and CqsS sensors; 0 = neutral-control median. activity change, % at 7.5 µM. hit rate 0.4% among 300,000. AID 2094; in the data active means activity change below about -75%, passing the limit was not always enough;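 further: luminescence divided by OD600 gain over 9 h not by final OD600 alone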
GAA850 FXN act = frataxin GAA850 promoter activation; AID 540364; hit rate 0.56% among 360,000; HEK293 lucGAA850 FXN promoter luciferase reporter, 24 h; percent of 10 µM SAHA response; activation, % at 6 µM;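 active means activation above the average of all compounds screened plus 3 SD, cutoff fixed separately per campaign, cut at about 7.5% in these data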
SMARCA2 activ = increases SMARCA2 function in MMTV reporter cells. MG213 cells, MMTV-luciferase reporter, dexamethasone, overnight. activation, % at 9.1 µM. hit rate 1% among 370,000; in the data active means activation above about 7.8%
HSP90 refold inh = HSP90 refolding inhibition in rabbit reticulocyte lysate; luciferase refolding luminescence, 3 h; inhibition, % at 5.6 µM; hit rate 0.91% among 290,000;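 active means inhibition above the screen-wide mean plus 3 SD, computed separately per campaign, cut at about 16% in these data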;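 further: inhibitors lower the luminescence because luciferase stays unfolded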
Of the large screens only hits and unclear results are named; the others gave an inactive call.

CCOC(=O)c1c(C)nc2c(C)cccn12	HSF1 inhib -89
CN(C(=O)[C@H]1O[C@@H](n2cnc(C(N)=O)n2)[C@H](O)[C@@H]1O)c1ccccc1	none (no result: HSF1 inhib, AI-2 QS modul, GAA850 FXN act, HSP90 refold inh)
Cc1ccc(CNC(=O)Nc2ccc3c(c2)N(C)C(=O)CS3)cc1	AI-2 QS modul -78
CCCc1nc2c(C)cc(Br)cn2c1Cc1ccccc1OC	none (no result: HSF1 inhib, AI-2 QS modul, GAA850 FXN act, HSP90 refold inh)
O=S1(=O)c2ccc(Br)cc2OC[C@H](Cc2ccccc2)N1Cc1cn(Cc2ccc(C(F)(F)F)cc2)nn1	none (no result: HSF1 inhib, PG9 binder, AI-2 QS modul, GAA850 FXN act, HSP90 refold inh)
O=S(=O)(/N=C(/c1ccccc1Cl)N1CCOCC1)c1ccccc1	HSF1 inhib -58
CS(=O)(=O)c1nc(-c2ccco2)cc(C(F)(F)F)n1	HSF1 inhib -74 (no result: PG9 binder, GAA850 FXN act, SMARCA2 activ)
Cc1cc(C)c(NC(=O)CSc2nncn2-c2cccnc2)c(C)c1	HSF1 inhib -54.2
N/C(=N\OC(=O)Nc1ccccc1)c1ncc([N+](=O)[O-])s1	AI-2 QS modul -88
COc1ccc(Oc2coc3cc(O)ccc3c2=O)cc1	AI-2 QS modul -94.3
CCOc1ccc(C2C(C(=O)c3ccco3)=C(O)C(=O)N2CCCn2ccnc2)cc1 (stereo unspecified)	none
CCCNC(=O)NC1C(NC(=O)NCCC)N(C)C(=O)N1C (stereo unspecified)	HSF1 inhib -57
O=C(NCCc1ccccc1)c1nc2c(nnn2Cc2ccccc2Cl)c(=O)[nH]1	none
O=S(=O)(Nc1ccccc1Cl)c1ccc(-c2ccccn2)s1	none (no result: HSP90 refold inh)
Clc1cccc(N/N=C/c2ccc(N3CCOCC3)cc2)c1	none
CC(C)CCN(C(=O)CNC(=O)c1cccs1)C(C(=O)NC1CCCC1)c1ccncc1 (stereo unspecified)	none
COc1ccc(NC(=O)N(C)C[C@@H]2OCCCC[C@@H](C)Oc3ccc(NS(C)(=O)=O)cc3C(=O)N([C@H](C)CO)C[C@@H]2C)cc1	none (no result: HSF1 inhib, AI-2 QS modul, GAA850 FXN act, HSP90 refold inh)
Cc1cc(C(=O)NCCc2ccccc2)ccc1[N+](=O)[O-]	none
O=c1c2ccccc2n(Cc2ccccc2)n1[C@@H](Cc1ccccc1)Cn1cc(C2CCCC2)nn1	none (no result: HSF1 inhib, PG9 binder, AI-2 QS modul, GAA850 FXN act, HSP90 refold inh)
Cc1cc(=O)oc2cc(OCC#N)ccc12	HSF1 inhib -56
COC[C@H]1CCCN1c1ccc2c(c1)O[C@@H]1CCN(C1)S2(=O)=O	none (no result: HSF1 inhib, PG9 binder, AI-2 QS modul, GAA850 FXN act, HSP90 refold inh)
COc1ccc(NC(=O)C2CCCN2S(=O)(=O)c2ccc3c(c2)CCC(=O)N3)c(OC)c1 (stereo unspecified)	SMARCA2 activ 7.9 (no result: HSF1 inhib, AI-2 QS modul)
Oc1c(Cl)cc(Cl)c2cccnc12	AI-2 QS modul inconclusive
Cc1cccc(N=C2NC(=O)/C(=C/c3cccnc3)S2)c1	none
Nc1nc(NCCO)nc(NC2CCCCC2)c1[N+](=O)[O-]	HSF1 inhib -68.8
COC(=O)C(C)Oc1ccc2cc(-c3ccccc3)c(=O)oc2c1 (stereo unspecified)	none
Cc1ccc(/C(N)=N/OC(=O)CCc2ccccc2)cc1	AI-2 QS modul -77
CC(C)CC(=O)NC(NC(=O)CC(C)C)c1cccc([N+](=O)[O-])c1	HSF1 inhib -69.6
CCN(CC)Cc1cc(Nc2c3ccccc3nc3c4ccccc4n(C)c23)cc(CN(CC)CC)c1O	SMARCA2 activ 41 (no result: HSF1 inhib, AI-2 QS modul, HSP90 refold inh)
COc1ccc2oc(=Nc3cccc(F)c3)c(C(N)=O)cc2c1	none
CC(C)N(C(=O)COC(=O)c1ccccc1C(=O)c1ccc(Cl)c([N+](=O)[O-])c1)C(C)C	none
Cc1ccc(/C=N/Nc2ccc(C(=O)O)cc2)s1	HSF1 inhib -75.7, AI-2 QS modul -94.7, HSP90 refold inh 78.9
Nc1cccc(/C=C/C(=O)O)c1	HSF1 inhib -58.4
COC(=O)C1=C(C(=O)OC)[C@@H]2N(C)c3ccccc3[C@@]23C[C@@H](C(=O)OC)N(C(=O)CC(C)C)C3=N1	HSF1 inhib -74.9 (no result: HSP90 refold inh)
Cc1ccc(C(=O)C2=C(O)C(=O)N(CCCn3ccnc3)C2c2ccc(OC(C)C)cc2)o1 (stereo unspecified)	PG9 binder 41.1
COc1ccc2cc3c(N)nn(C(=O)c4ccc(F)cc4)c3nc2c1	none
COc1ccc(N2CCN(C(=O)Cc3ccc(-n4c(=O)[nH]c5ccccc5c4=O)cc3)CC2)cc1	HSF1 inhib -57.6
Cc1c(C(=O)C(=O)NCc2cccs2)c2ccccc2n1C	HSF1 inhib -92.0
O=C(COC(=O)c1cnccn1)Nc1ccccc1-c1ccccc1	none (no result: HSF1 inhib, AI-2 QS modul, HSP90 refold inh)
N/C(=N\OC(=O)c1ccc(Cl)cc1Cl)c1ccc(Cl)cc1	HSF1 inhib -72
O=C(O)c1ccc(/C=N/Nc2ccc(C(F)(F)F)cn2)cc1	none
CCCCN1CCN(C2=NC(=O)N(c3ccc(Br)cc3)C(=O)C2)CC1	none (no result: HSF1 inhib, PG9 binder, AI-2 QS modul, GAA850 FXN act, HSP90 refold inh)
CCN(Cc1ccc2c(c1)OCO2)C(=O)/C=C/c1cccc(Br)c1	HSF1 inhib -74
CCCCN(C)C(=O)CCC(=O)Nc1ccc2nc(N3CCN(C)CC3)cc(C)c2c1	HSF1 inhib -69.9
CCn1c(C)nc2cc(C(=O)NNC(=S)Nc3ccc(C)cc3)ccc21	none
CCOC(=O)Cc1csc(NC(=O)Nc2cccs2)n1	HSF1 inhib -57
C=CC[C@H]1c2ccccc2[C@H]2N3N=Cc4ccccc4[C@H]3[C@H](CCCC)C(=O)N2N1C(=O)NCc1ccccc1	none (no result: HSF1 inhib, PG9 binder, AI-2 QS modul, GAA850 FXN act, HSP90 refold inh)
COC(=O)[C@]1(C#N)CC(=O)N(C(C)C)[C@@H]1c1ccccc1	none (no result: HSF1 inhib, PG9 binder, AI-2 QS modul, GAA850 FXN act, HSP90 refold inh)
COc1cccc(CO[C@H]2C=C[C@@H](c3ccccc3)O[C@@H]2CO)c1	none (no result: HSF1 inhib, PG9 binder, AI-2 QS modul, GAA850 FXN act, HSP90 refold inh)
Nc1ccc(C(=O)N/N=C\c2ccc(OC(=O)c3ccccc3Cl)cc2)cc1	none
CCN1CCCC1CNCc1cc(OC)c(OC)c(OC)c1 (stereo unspecified)	none
O=C(COC(=O)C1COc2ccccc2O1)c1ccccc1 (stereo unspecified)	none (no result: HSF1 inhib, AI-2 QS modul, HSP90 refold inh)
COC(=O)C1=C(C(=O)OC)[C@@H]2N(Cc3ccccc3)c3ccccc3[C@@]23C[C@@H](C(=O)OC)N(C(=O)c2ccc(Br)cc2)C3=N1	HSF1 inhib -68.3 (no result: PG9 binder, SMARCA2 activ)
COc1cc2c3nnc(-c4ccc(F)cc4)c-3cn(Cc3ccccc3)c2cc1OC	SMARCA2 activ 18.6
COc1cccc(COC(=O)c2ccc3c(c2)NC(=O)C(C)S3)c1OC (stereo unspecified)	HSF1 inhib -77 (no result: HSP90 refold inh)
Cc1cc(C)nc(NC(=O)COc2cc(Cl)cc(Cl)c2)n1	HSF1 inhib -71.0
COCCNC(=O)C1(C)CCCN(Cc2ccc(Oc3ccccc3)cc2)C1 (stereo unspecified)	none (no result: HSF1 inhib, AI-2 QS modul, HSP90 refold inh)
COCCn1c(SCC(=O)c2cc(C)n(C)c2C)nc2ccccc2c1=O	HSF1 inhib -72.3
O=C(OCc1cn(Cc2ccc(F)cc2F)nn1)N1CCOCC1	none (no result: HSF1 inhib, PG9 binder, AI-2 QS modul, GAA850 FXN act, HSP90 refold inh)
Cc1ccc(N=Cc2nc(-c3ccc(C)cc3)oc2O)cc1	none
COc1ccccc1-c1cc(C(F)(F)F)nc(S(=O)(=O)CCCC(=O)NC(C)C)n1	none
CCn1c(C)nc2cc(C(=O)NNC(=S)NC(=O)c3ccc(OC)cc3)ccc21	AI-2 QS modul -85.4
Nc1ccn([C@@H]2O[C@H](C(=O)N[C@H](Cc3ccccc3)C(=O)N[C@H]3CCCCNC3=O)[C@@H](O)[C@H]2O)c(=O)n1	none (no result: HSF1 inhib, AI-2 QS modul, GAA850 FXN act, HSP90 refold inh)
CCCn1c(C)cc(C(=O)CN2C(=O)c3ccccc3S2(=O)=O)c1C	none (no result: HSF1 inhib, AI-2 QS modul, HSP90 refold inh)
COc1ccc(/C=C/S(=O)(=O)NCC(C)C)c(CNC(=O)OC(C)(C)C)c1	none (no result: HSF1 inhib, PG9 binder, AI-2 QS modul, GAA850 FXN act, HSP90 refold inh)
CN1CCc2c(sc(NC(=O)c3ccco3)c2C(N)=O)C1	SMARCA2 activ 8.0
COc1ccccc1N=Nc1ccc(O)c2ncccc12	HSF1 inhib -78
O=C(NC(=S)NNC(=O)c1ccc(Cl)cc1Cl)c1cccnc1	none
Cc1nnc(-c2cnn(-c3ccccc3)c2N)n1Cc1ccncc1	none
